# Measurements as given in PubChem BioAssay (NCI).
# Compounds without any hit were thinned out: in the full panel of roughly 83,000, 20% have a hit.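 Values shown are percent growth following 48 h exposure of cells in 96-well plates to a single concentration of compound; below 10 was considered active.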 Activity calls are given as the source filed them.
# Test system: K-562 leukemia
# Assay: NCI-60 one-dose screen, 48 h (100 = growth as untreated, 0 = no growth, -100 = all killed)
# Settings: 10 µM unless noted
row,Structure (SMILES),growth
1,[Cl][Hg][c]1cc[c]([Hg][Cl])o1,7.68% (active)
2,NC(=S)c1cn(C2OC(CO)C(O)C2O)c2ncnc(N)c12 (stereo not given),-42.3% (active)
3,COC(=O)CC[C@H](Cc1ccccc1)NC(=O)c1csc([C@@H](C[C@H](C(C)C)N(C)C(=O)[C@@H](NC(=O)[C@H]2CCCCN2C)C(C)C)OC(C)=O)n1,24.4% (inactive)

# Test system: MALME-3M melanoma
# Assay: as above
# Settings: 10 µM unless noted
row,Structure (SMILES),growth
1,O=C(CCl)c1ccc([N+](=O)[O-])o1,-54.6% (active)
2,CCCCCSC1C2C(=O)C(Br)=CC13CCNc1c(O)c4c5c(c13)=[N+]2CCC=5C=N4 (stereo not given),-99.5% (active)
3,COc1ccc(C/C(C)=C(\c2ccc(OCCN3CCOCC3)cc2)c2ccc(OC(=O)Cc3ccccc3)cc2)cc1,-79.5% (active)
4,Cn1cc(-c2csc(-c3cn(CCCCN4CCCCC4)c4ccc(F)cc34)n2)c2cccnc21,-68.4% (active)
5,COc1ccc2c(c1)c(-c1nc(-c3cn(C)c4ncccc34)cs1)cn2CCCCN1CCCCC1,-73.9% (active)
6,C[n+]1c(/C=C/c2ccc(N(CCCl)CCCl)cc2)sc2ccccc21,54% (inactive)
7,C=CC[Se]C(=O)c1ccccc1OC(C)=O,30.9% (inactive)
8,CC(=O)OC1CCC2C3CCC4=C/C(=N/OC(=O)c5ccc(N(CCCl)CCCl)cc5)CCC4(C)C3CC(C)C12 (stereo not given),76.3% (inactive)
9,CCCCCCCC[n+]1ccc2ccccc2c1,42.4% (inactive)
10,Cn1cccc1C1CC(=O)N(CCC[Se]C#N)C1=O (stereo not given),-30.1% (active)
11,C[Se]C(=O)c1ccccc1OC(C)=O,68.7% (inactive)
12,O=C1Nc2ccccc2C2c3cccn3-c3ccccc3CN12 (stereo not given),52% (inactive)
13,CCOC(=O)[C@@H](C)C[C@H](Cc1ccccc1)NC(=O)c1csc([C@@H](C[C@H](C(C)C)N(C)C(=O)[C@H](CCC(C)C)NC(=O)[C@H]2CCCCN2C)OC(C)=O)n1,33.1% (inactive)
14,COC(=O)[C@H](C[C@H](Cc1ccccc1)NC(=O)c1csc([C@@H](C[C@H](C(C)C)N(C)C(=O)[C@@H](NC(=O)[C@H]2CCCCN2C)C(C)C)OC(C)=O)n1)NC(=O)OCc1ccccc1,-53.7% [8.5 µM] (active)
15,CC1(C)N=C(N)N=C(N)N1c1ccc(OCCCNC(=O)Nc2ccc(S(=O)(=O)F)cc2)c(Cl)c1,55.2% (inactive)
16,O=C(CN1CCN(C(=O)c2ccco2)CC1)Nc1ccc(Cl)cc1C(=O)c1ccccc1Cl,104% (inactive)
17,Cc1cc(N(CCCl)CCCl)ccc1C=Nc1ccccc1-c1ccccc1,77.1% (inactive)
18,Cn1cc(-c2csc(-c3cn(CCN4CCOCC4)c4ccccc34)n2)c2cccnc21,81.4% (inactive)
19,CCOC(=O)[C@@H](C)C[C@H](Cc1ccccc1)NC(=O)c1csc([C@@H](C[C@H](C(C)C)N(C)C(=O)[C@H](CC)NC(=O)[C@H]2CCCCN2C)OC(C)=O)n1,71.7% (inactive)

row,Structure (SMILES),growth
1,ClC1=C(Cl)C(Cl)(C2(Cl)C(Cl)=C(Cl)C(Cl)=C2Cl)C(Cl)=C1Cl,-67.5% (active)
2,O=C([O][Hg][CH2]C1OCCOC1[CH2][Hg][O]C(=O)c1ccccc1)c1ccccc1 (stereo not given),-98.3% (active)
3,COc1ccc([As]=[As]c2ccc(OC)c(NCS(=O)(=O)O)c2)cc1NCS(=O)(=O)O (stereo not given),-44.6% (active)
4,[Cl][Hg][n]1c(-c2ccco2)nc2ccccc21,119% (inactive)
5,CCC[CH2][Sn]([CH2]CCC)([CH2]CCC)[O]c1ccc(Cl)cc1Cl,-61.5% (active)
6,NC(CCl)CCl,92.6% (inactive)
7,CN1CCC(c2c[nH]c3ccccc23)C1 (stereo not given),112% (inactive)
8,CCCCCCCCCCCCCCCCCC1OC[C@@H](COC(=O)O[C@@H](C(=O)O[C@H]2C[C@@]3(O)[C@@H](OC(=O)c4ccccc4)[C@@H]4[C@]5(OC(C)=O)CO[C@@H]5C[C@H](O)[C@@]4(C)C(=O)[C@H](OC(C)=O)C(=C2C)C3(C)C)[C@@H](NC(=O)c2ccccc2)c2ccccc2)O1 (stereo not given in full),50.5% (inactive)
9,CC1=C([Te]c2ccc(O)cc2)C(=O)c2ccccc2C1=O,5.22% (active)
10,O=C1NC(=O)C(=Cc2cn(CCCCCCn3c4ccccc4c(=O)c4ccccc43)c3ccccc23)C(=O)N1,95.8% (inactive)
11,CC(C)OC(=O)[C@H](C)NP(=O)(Oc1ccccc1)C1CCCN(O)C1=O (stereo not given in full),43.6% (inactive)
12,CCCCCCC(=O)NC1=C(N2CC2)C(=O)C(NC(=O)CCCCCC)=C(N2CC2)C1=O,7.93% (active)
13,COc1ccc(/C=C\c2cc(OC)c(OC)c(OC)c2)cc1NS(=O)(=O)c1ccc(Cl)cc1,59.5% (inactive)
14,CC[C@H](C)[C@H](NC(=O)[C@H]1CCCCN1C)C(=O)N(C)[C@H](CC(=O)c1nc(C(=O)N[C@@H](Cc2ccccc2)C[C@H](C)C(=O)O)cs1)C(C)C,67.1% (inactive)
15,C[C@]12C[C@@H](CO)[C@H](O)C[C@@H]1CC[C@@H]1[C@@H]2CC[C@]2(C)[C@@H](O)CC[C@@H]12,90.6% (inactive)
16,[Cl][Hg][c]1cc[c]([Hg][Cl])o1,-51.6% (active)
17,NC(=S)c1cn(C2OC(CO)C(O)C2O)c2ncnc(N)c12 (stereo not given),-30.5% (active)
18,COC(=O)CC[C@H](Cc1ccccc1)NC(=O)c1csc([C@@H](C[C@H](C(C)C)N(C)C(=O)[C@@H](NC(=O)[C@H]2CCCCN2C)C(C)C)OC(C)=O)n1,74.2% (inactive)
